Among all 390,000 compounds or so, about 910 (0.23%) were called active. Not shown: some 5% with an inconclusive outcome. No cut-off for these calls is given here. This excerpt belongs to a sample that is enriched for actives.

For this assay, the target named is T1, Ubiquitin carboxyl-terminal hydrolase 1 (Homo sapiens) (UniProt O94782).
T1 sequence (whole entry): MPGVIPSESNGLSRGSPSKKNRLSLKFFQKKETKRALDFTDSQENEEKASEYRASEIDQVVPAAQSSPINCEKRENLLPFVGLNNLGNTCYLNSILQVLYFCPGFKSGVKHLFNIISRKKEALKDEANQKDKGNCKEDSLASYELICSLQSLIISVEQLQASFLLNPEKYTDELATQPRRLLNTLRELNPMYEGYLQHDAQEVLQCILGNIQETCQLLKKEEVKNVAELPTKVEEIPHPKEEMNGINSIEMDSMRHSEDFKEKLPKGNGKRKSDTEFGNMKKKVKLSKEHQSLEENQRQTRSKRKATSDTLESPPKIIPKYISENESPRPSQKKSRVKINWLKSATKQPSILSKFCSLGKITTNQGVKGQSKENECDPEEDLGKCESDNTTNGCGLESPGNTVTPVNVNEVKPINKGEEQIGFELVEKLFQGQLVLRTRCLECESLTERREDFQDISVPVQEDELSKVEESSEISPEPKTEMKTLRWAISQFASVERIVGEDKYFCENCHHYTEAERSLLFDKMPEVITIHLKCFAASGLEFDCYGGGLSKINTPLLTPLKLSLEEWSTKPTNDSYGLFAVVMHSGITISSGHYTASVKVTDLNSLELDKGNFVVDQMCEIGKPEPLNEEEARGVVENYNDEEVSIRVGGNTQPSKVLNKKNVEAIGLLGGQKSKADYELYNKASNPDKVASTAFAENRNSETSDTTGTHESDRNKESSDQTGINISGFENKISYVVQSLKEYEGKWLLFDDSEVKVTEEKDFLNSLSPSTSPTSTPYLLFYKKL
Kind of assay: Inhibitors of USP1/UAF1: Primary Screen. In kind it is functional.
With `CCOC(=O)C(C)C(C)=O` (stereo unspecified), the Potency was 355 µM (active).

The record behind these values is ChEMBL document CHEMBL1201862, “PubChem BioAssay data set” (2004).
